A selection: hits, their analogues and other compounds. The true share with any hit is near 3.2%.
FLuc inh: qHTS Assay for Inhibitors of Firefly Luciferase. Luciferin 4-monooxygenase (Photinus pyralis), P08659. purified firefly luciferase, luminescence, 8 min. Potency, µM (top dose mostly 57.1 µM), inactives show at the highest dose activity change, negative = inhibition, usual class: inhibitors. 2.2% of 72,000 active; active means well fitted inhibition curve with a large enough effect; inconclusive means small, poorly fitted or top-dose-only effect; further: on the % scale 0 is the no-effect control and ±100 the full control effect; nearly all actives have a fitted effect of over 40% in size
Target sequence (P08659 whole entry, looked up): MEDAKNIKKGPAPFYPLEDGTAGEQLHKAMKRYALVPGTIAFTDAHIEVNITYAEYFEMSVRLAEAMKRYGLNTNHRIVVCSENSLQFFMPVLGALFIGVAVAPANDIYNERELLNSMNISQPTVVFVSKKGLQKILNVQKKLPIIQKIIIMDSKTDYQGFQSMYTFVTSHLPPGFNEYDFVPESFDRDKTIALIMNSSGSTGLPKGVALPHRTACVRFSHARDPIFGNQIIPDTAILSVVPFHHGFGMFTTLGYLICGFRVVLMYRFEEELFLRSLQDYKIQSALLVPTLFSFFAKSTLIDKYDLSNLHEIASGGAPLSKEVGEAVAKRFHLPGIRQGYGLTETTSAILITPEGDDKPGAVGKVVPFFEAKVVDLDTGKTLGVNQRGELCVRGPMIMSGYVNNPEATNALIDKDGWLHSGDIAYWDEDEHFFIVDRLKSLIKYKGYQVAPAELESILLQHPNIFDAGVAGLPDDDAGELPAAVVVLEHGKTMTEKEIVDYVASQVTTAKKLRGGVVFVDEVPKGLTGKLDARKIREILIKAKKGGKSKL
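Here, luciferase activity is measured as luminescence following an 8 min room-temperature reaction at 10 uM ATP, pH 7.2. Every library sample is titrated.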
GBA mod: Glucocerebrosidase. Lysosomal acid glucosylceramidase (Homo sapiens), P04062. purified enzyme, resorufin glucoside fluorescence (screen aimed at inhibitors), 20 min. Potency, µM. 1.1% of 48,000 active; in the data active means potency below about 15 µM; inconclusive means mostly about 16 µM to 33 µM;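 further: the screen sought inhibitors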
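Wild-type enzyme at 0.2 nM final in 50mM citric acid/KH2PO4, 10mM sodium taurocholate, 0.01% tween-20, pH 5.9, with resorufin beta-D-glucopyranoside at 30 uM final. Compounds titrated, 20 min at RT, red fluorescence read; AC50 from titration.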
PK Bst: Pyruvate Kinase; purified pyruvate kinase, luminescence ATP production; ribose 5-phosphate activator present at AC10; Potency, µM; 1.2% of 51,000 active; AID 361, 2006; in the data active means potency below about 11 µM; inconclusive means mostly about 12 µM to 25 µM;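 the screen sought inhibitors and activators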;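 further: scaled between full activation by ribose 5 phosphate and full inhibition by luteolin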
Active calls of the source: *; i = inactive; ? = inconclusive; · = not tested or not shown; [ ] = remark or other dose. Potency means the concentration at half of the fitted maximal effect.

SMILES	FLuc inh	GBA mod	PK Bst
Cc1cc(C)nc(N(C#N)CC(=O)N2CCC(C(N)=O)CC2)n1	7.94µM*	·	?
COc1ccc(CNC(=O)c2ccc3nccnc3c2)cc1	2.6%	>76.9	·
CC(=O)Nc1ccc(NC(=O)c2ccco2)cc1	-8.7%	·	·
COCCn1c(=O)cnc2cnc(Oc3ccc(OC)cc3)nc21	1.4%[11.4 µM]	·	·
COCCn1c(=O)c(-c2ccc(Cl)cc2)nc2cnc(N(C)C)nc21	-7.9%[11.4 µM]	·	·
Nc1nc(CN2CCN(Cc3ccc4c(c3)OCO4)CC2)nc(Nc2ccccc2)n1	2.3%	14.2*	>57
CCn1c(Cn2nnc(-c3ccccc3)n2)nnc1SCC(=O)Nc1ccccc1	0.7%	9.58*	>57
Cc1ccc(-n2ncc3c(N4CCN(c5ccccc5)CC4)ncnc32)c(C)c1	-0.9%[25.5 µM]	·	>25.6
CN(C)c1ccc(C=Nc2cnn(C)c2C(N)=O)cc1	-18.0%[25.5 µM]	·	i
Cc1noc(C)c1-c1ccc2ncnc(N3CCC(C(=O)O)CC3)c2c1	-0.3%[2.29 µM]	·	·
O=c1c2ccccc2oc2cc(O)c([C@@H]3COC[C@@H](CO)[C@@H](O)[C@@H](O)[C@H]3O)c(O)c12	0.8%[11.4 µM]	·	·
CN(C)C(=O)c1ccc(-c2cncnc2Nc2ccc(F)cc2)cc1	-2.9%[2.29 µM]	·	·
Cc1c(C(=O)Nc2ccccc2)sc2nc(-c3ccccc3)cn12	-19.6%	?	i
COc1cc(-c2nnn(CC(=O)NC3CCS(=O)(=O)C3)n2)ccc1OCc1ccccc1 (stereo not given)	12.6µM*	·	·
C[C@H](NC[C@H](O)CP(=O)(O)Cc1ccccc1)c1ccc(Cl)c(Cl)c1	-10.4%	·	·
O=c1[nH]c2ccccc2c2nc3ccccn3c12	?	>76.9	4.33*
N#Cc1nc(-c2ccc(OCc3ccccc3)cc2)oc1NCCN1CCOCC1	2.5%	i	4.47*
O=C(c1ccco1)N1CCC2(CC1)CCN(c1ccccc1)CC2	0.3%[11.4 µM]	·	·
CCCn1c(NC(=O)c2ccc(C)cc2)nc2ccccc21	-1.0%	>76.9	>57
Cc1ccc2[nH]c(-c3cccc(N)c3)cc2c1	12.6µM*	>15.4	?
Cc1cc2n(n1)C(c1sccc1C)Nc1ccccc1-2 (stereo not given)	-29.3%	>76.9	>11.4
COc1ccc(-n2nc3cc(C)c(N)c(Br)c3n2)cc1	3.98µM*	?	3.42*
CC(C)(C)c1ccc(-c2noc(CCC(N)=O)n2)cc1	12.6µM*	>76.9	i
COCCNc1nc(-c2ccccc2CN(C)C)nc2ccccc12	0.0%[2.29 µM]	·	·
COCC(C)Nc1ncnc2c1cnn2-c1ccc(Cl)cc1 (stereo not given)	7.94µM*	·	11.3*
SMILES	FLuc inh	GBA mod	PK Bst
N#Cc1ccc(CN2CC3(CCN(C(=O)c4cc(C(F)(F)F)cc(C(F)(F)F)c4)CC3)C2)cc1	0.4%[11.4 µM]	·	·
Cc1ccccc1-c1cncnc1NC1CCNCC1	0.1%[2.29 µM]	·	·
CCOC(=O)CCSc1nc2c(c(C(F)(F)F)c1C#N)CCC2	0.2%	14.9*	>57
Cc1ccc(Nc2nc(N3CCOCC3)nc(N3CCOCC3)n2)cc1	1.0%	·	·
CN1CCN(c2ncc3nc(CCc4ccccc4)c(=O)n(CCC#N)c3n2)CC1	-0.3%[11.4 µM]	·	·
C#CCCCO/N=C1/C[C@@H](O)[C@@H](O)[C@@H]2[C@@H]3C(=O)N([C@@H](C)c4ccccc4)C(=O)[C@H]3CC[C@H]12	0.7%[11.4 µM]	·	·
N.N.O=C(O)C1(C(=O)O)CCC1.[Pt]	-9.8%	·	·
CCN(CC(=O)NCc1cccs1)c1ccc(S(=O)(=O)N2CCOCC2)cn1	1.4%	>76.9	>57
CN1CCN(c2ncc3ncc(=O)n(CCc4ccccc4)c3n2)CC1	-2.1%[11.4 µM]	·	·
Cc1ccc(NC(=O)N2CCC(c3nc4c(nnn4Cc4cccc(Cl)c4)c(=O)[nH]3)CC2)cc1	0.1%	·	>57
CSc1ncnc2c1ncn2CC(=O)[C@H]1CC[C@H]2[C@H]3CCC4=CC(=O)CC[C@@]4(C)[C@@H]3CC[C@@]12C	-0.1%[11.4 µM]	·	·
CS(=O)(=O)N1CCN(C(=O)c2cc(-c3cccs3)nc3ccccc23)CC1	-26.0%	>76.9	·
COc1ccc(C(=O)N2CCC3(CC2)CCN(c2ccncc2)CC3)cc1	0.5%[11.4 µM]	·	·
COc1cc(CC(=O)N2CCc3ccccc32)cc(OC)c1OC	1.7%	>76.9	>57
Cc1cccc(OCC(=O)Nc2cc(C)ccc2O)c1	-4.1%	>76.9	>57
Cc1cccc(CNc2ccnc(-c3cccc(C#N)c3)n2)c1	-2.3%[2.29 µM]	·	·
COC(=O)c1sc(NC(=O)c2cc3c(s2)CCCC3)nc1C	1.6%	>76.9	>57
O=C(CCCc1ccccc1)N1CCc2ccccc21	12.6µM*	·	·
CCOc1ccc(C(=O)NCCn2cc(SCC(=O)Nc3cc(C)on3)c3ccccc32)cc1	15.8µM*	·	>57
COC(=O)c1sccc1NC(=O)c1ccc(OC)cc1	-2.2%	>76.9	>57
O=C(NCc1ccco1)c1cnn2c(C(F)(F)F)cc(-c3ccccc3)nc12	-0.3%	·	·
CCOc1ccc(NC(=O)Cn2nnc(-c3ccccc3F)n2)cc1	0.9%	>76.9	>57
CCCCOC(=O)Cn1c(=N)n(CCC)c2ccccc21	2.9%	11.1*	>57
COCCCn1cnc2oc3nc4ccccc4nc3c2c1=O	25.1µM*	>76.9	·
COc1ccc(NC(=O)Nc2ccc3nccnc3c2)cc1	6.31µM*	·	·
SMILES	FLuc inh	GBA mod	PK Bst
O=C(NCCN1CCOCC1)c1nn2c(c1Cl)NC(c1ccccc1)CC2C(F)(F)F (stereo not given)	3.2%	i	>57
COc1ccc(C(=O)Nc2ccc(-c3cn4ccsc4n3)cc2)cc1S(=O)(=O)N1CCOCC1	-3.1%	?	>57
COCCCn1c2nc3ccccc3nc2c2c(=O)n(Cc3ccc(Cl)cc3)cnc21	1.8%	7.33*	>57
COCCn1c(C)cc(C(=O)CSc2n[nH]c(N)n2)c1C	-4.4%	>76.9	>57
O=c1cnc2cnc(N3CCNCC3)nc2n1CCc1ccccc1	-0.6%[11.4 µM]	·	·
COc1ccc(-c2noc(CCC(=O)Nc3cc(OC)ccc3OC)n2)cc1	-11.5%	>76.9	>57
COc1cccc2sc(N(C)c3ccccc3)nc12	7.94µM*	>76.9	8.14*
Oc1oc(-c2ccco2)nc1C=Nc1ccccc1	15.8µM*	>76.9	i
COCCn1c(=O)c(-c2cc(F)cc(F)c2)nc2cnc(N3CCOCC3)nc21	1.6%[11.4 µM]	·	·
c1ccc(-c2oc3ncnc(NCCN4CCOCC4)c3c2-c2ccccc2)cc1	-0.3%	13.3*	>57
O=C(Cc1coc2ccc3ccccc3c12)N1CCN(c2ncccn2)CC1	-33.1%	>76.9	11.3*
CN(C)S(=O)(=O)c1ccc(N2CCN(S(=O)(=O)c3ccc(F)cc3)CC2)c(Cl)c1	2.0%	>76.9	6.06*
CCc1nnc(NC(=O)Nc2ccc(OC)cc2)s1	-18.0%	>76.9	>57
CS(=O)(=O)Nc1cccc(-c2cc(Nc3ccccc3)ncn2)c1	2.6%[2.29 µM]	·	·
Cn1c(=O)c(CCc2ccccc2)nc2cncnc21	-2.0%[11.4 µM]	·	·
COc1ccccc1CN1CC2(CCN(C(=O)c3cc(C(F)(F)F)cc(C(F)(F)F)c3)CC2)C1	-2.0%[11.4 µM]	·	·
O=C(CCCCCNc1nc(=S)[nH]c2ccccc12)N1CCN(c2ccccn2)CC1	-2.8%	5.73*	·
O=C(Nc1ccccc1)N(O)c1ccc(Cl)cc1	12.6µM*	>76.9	?
COc1cccc(OC)c1-c1nn2c(-c3ccccc3Cl)nnc2s1	-1.0%[25.5 µM]	·	7.26*
Cc1nc2cc(NC(=O)NCc3ccc4c(c3)OCO4)ccc2o1	-6.5%	>76.9	>57
CCOC(=O)N1CCN(C(=O)c2cc(-c3ccc(OCC)cc3)nc3ccccc23)CC1	0.794µM*	>76.9	1.06*
COc1cccc(NC(=O)c2cccc(OC)c2OC)c1	?	>76.9	·
CC(C)CC(=O)Nc1ccc(-c2cn3ccsc3n2)cc1	3.16µM*	·	2.67*
COC(=O)Cn1c(=N)n(CCN2CCCCC2)c2ccccc21	-0.8%	>76.9	>57

Source: PubChem
